Here are results for 92 compounds from PubChem BioAssay AID463173 (ICCB-Longwood Screening Facility, Harvard Medical School, 2010).

About 4,300 (8.3%) of roughly 52,000 compounds were called active. Rule as the data show it: active = survival mostly below about 52% (no sharp cut-off); inactive = mostly above about 56%. The sample as a whole holds a higher share of actives than the screen did.

The test system of this experiment is DeltatarO mutant. Kind of experiment: growth inhibition of S. aureus wild type versus tarO mutant, primary screen, teichoic acid synthesis inhibitors, RN4220, OD600 (AID 463173). The conditions noted are these: OD600, 18 h, hits give low values, screened at 18.75 µg/mL (by protocol).
Regarding `CCOC(=O)c1c(-c2ccc(OC)cc2)oc2ccc(OCc3ccc(C(=O)OC)cc3)cc12`, the survival was 48% (inactive).
The result for `O=C(CN1C(=O)COc2ccc(S(=O)(=O)N3CCOCC3)cc21)N1CCN(c2ccc(F)cc2)CC1` reads 99% (inactive); that for `CCOc1ccc(C(=O)CSc2nc3c(c(=O)n(C)c(=O)n3C)n2C(C)C)cc1`, 77% (inactive); that for `O=c1[nH]c(Nc2nc3ccccc3o2)nc2ccccc12`, 95% (inactive).
The result for `CCOC(=O)CNC(=O)N1CCN(S(=O)(=O)c2ccc3c(ccn3C)c2)CC1` reads 32% (active); that for `CCn1c(CNC(=O)c2ccc(OC)cc2)nnc1SCC(=O)Nc1ccc(F)cc1`, 130% (inactive); that for `Cc1cccc(-c2nc(CCNC(=O)c3ccc(Br)o3)cs2)c1`, 89% (inactive).
As to `CCC(=O)N1CCc2cc(Br)cc(S(=O)(=O)CCC(=O)NCc3ccc(Cl)cc3)c21`, the survival is 78% (inactive).
The same measure for `Cc1cc(=O)n(CC(=O)Nc2cccc([N+](=O)[O-])c2)c(-n2nc(C)cc2C)n1`: 95% (inactive).
The result for `Cn1cnc(S(=O)(=O)N2CCC(C(=O)N3CCN(c4ccc(Cl)cc4)CC3)CC2)c1` reads 37% (active); that for `CCCCN(C)C(=O)c1ccc2c(c1)N(Cc1cccc(Cl)c1)C(=O)c1ccccc1S2=O` (configuration not stated), 99% (inactive); that for `O=C(Nc1ccccn1)C(=NO)C(=O)Nc1ccccn1`, 98% (inactive).
`O=C(Nc1ccc(OC(F)(F)F)cc1)C1CCN(S(=O)(=O)c2cccs2)CC1`: the survival is 21% (active).
The same measure for `O=C(Nc1nnc(S(=O)(=O)N2CCCC2)s1)c1ccccc1Cl`: 117% (inactive).
For the compound `COc1ccccc1CNC(=O)c1cc(S(=O)(=O)N2CCCCCC2)cn1C`, the survival was 113% (inactive).
`CCc1ccc(NC(=O)CSc2ccc3nnc(CCNS(=O)(=O)c4ccc(OC)cc4)n3n2)cc1`: the survival was 81% (inactive).
In the case of `COC(=O)c1cc2sc(C)cc2n1Cc1cccc(OC)c1`, the survival was 1% (active).
The result for `O=C(NC1CCCCC1)N1CCN(c2ccccn2)CC1` reads 94% (inactive).
With `Cc1cccc(CNC(=O)CCCN2C(=O)COc3ccc(C)cc32)c1`, the survival is 112% (inactive).
With `Cc1ccc(NC(=O)C(=O)NCCc2sc(-c3ccc(Cl)cc3)nc2C)cc1C`, the survival was 104% (inactive).
The same measure for `O=C(Nc1ccc(F)cc1)c1nc(SCc2ccccc2F)ncc1Cl`: 99% (inactive).
Turning to `Cc1ccc2nc(-c3cccs3)c(Nc3c(C)cccc3C)n2c1`, the survival is 35% (active).
`COc1ccc(C)cc1NC(=O)C1COc2ccccc2C1` (configuration not stated): the survival was 83% (inactive).
The same measure for `CC(=O)Nc1ccc(NC(=O)c2ccc3c(c2)CCN3S(=O)(=O)c2ccc(C)cc2)cc1`: 62% (inactive); for `COc1ccc(-c2cc(C(=O)Oc3ccccc3)c3cc(C)ccc3n2)cc1`: 9% (active).
With `CCc1ccc(CNC(=O)c2ccc(Cn3c(=O)c4cccn4c4cccnc43)cc2)cc1`, the survival is 67% (inactive).
As for `COc1cccc(-c2nnc(SCC(=O)N3CCCCC3)o2)c1`, the survival was 98% (inactive).
The same measure for `CN(C)c1ccc(NC(=O)Cn2c(SCc3ccc(F)cc3)nc3ccncc32)cc1`: 72% (inactive); for `Cc1ccc(NC(=O)CSc2nc(=O)cc(N)n2-c2ccccc2)cc1`: 87% (inactive).
The result for `Cc1ccc(C)c(-c2[nH]c3c(c2-c2c(-n4cccc4)n(C)c(=O)n(C)c2=O)c(=O)n(C)c(=O)n3C)c1` reads 64% (inactive).
The result for `CCCOc1ccc(-c2nonc2NC(=O)c2ccco2)cc1OCCC` reads 111% (inactive).
Regarding `CCOC(=O)c1noc2ncn(CC(=O)Nc3ccccc3OC)c(=O)c12`, the survival was 118% (inactive).
Turning to `Cc1ccccc1C(=O)Nc1ccc2nc(N3CCCCC3)cc(C)c2c1`, the survival is 32% (active).
As to `CCOc1ccc(NC(=O)N(Cc2cn(CC)c3ccccc23)C2CCCCCC2)cc1`, the survival is -12% (active).
For the compound `CC1CCN(C(=O)CSc2nnc(-c3ccccc3Cl)o2)CC1`, the survival was 104% (inactive).
For the compound `O=C1N(Cc2ccccc2)c2ccc(Cl)cc2C1(O)c1c[nH]c2ccccc12` (configuration not stated), the survival was 66% (inactive).
The result for `COc1cc(NS(=O)(=O)c2cc3c(cc2C)N(C)CCO3)cc(OC)c1OC` reads 90% (inactive).
On to `COc1ccc(NC(=O)NC(C)c2c(-n3cccc3)sc3c2CCN(C)C3)c(OC)c1` (configuration not stated), for which the survival was 70% (inactive).
The same measure for `COc1cc(C2c3c(oc4ccccc4c3=O)C(=O)N2c2ccccn2)cc(OC)c1OC` (configuration not stated): 146% (inactive); for `C/C(=N\NC(N)=O)C1CC(Cc2ccccc2)C(=O)O1` (configuration not stated): 57% (inactive).
Consider `CCn1c(COc2ccc(Cl)cc2Cl)nc2ccccc21`, for which the survival is 57% (inactive).
On to `COc1ccc(CNC(=O)C(C(C)C)N2Cc3ccccc3C2=O)cc1` (configuration not stated), for which the survival is -5% (active).
With `COc1ccccc1Cc1nc2ccccc2nc1SCC(=O)NCc1ccccc1Cl`, the survival is 135% (inactive).
The same measure for `CCCCNC(=O)c1cnc2sc(N3CCCCCC3)nn2c1=O`: 79% (inactive); for `CCOC(=O)c1sc2ccccc2c1S(=O)(=O)N1CCN(c2cc(C)ccc2C)CC1`: 100% (inactive); for `COc1cccc(S(=O)(=O)N2CCN(Cc3ccc4c(c3)OCO4)CC2)c1`: 75% (inactive).
The same measure for `COC(=O)c1ccccc1NC(=O)CCCS(=O)(=O)c1nc(-c2ccccc2OC)cc(C(F)(F)F)n1`: 87% (inactive).
The result for `CCOc1ccccc1NC(=O)C(CC)Sc1nc2ccncc2[nH]1` (configuration not stated) reads 122% (inactive); that for `CC(Oc1ccc(F)cc1)C(=O)NCC1(N(C)C)CCCCC1` (configuration not stated), 83% (inactive).
On to `Cc1ccc(-c2noc(CSc3nnc(C)n3-c3ccc(C)cc3)n2)cc1`, for which the survival is 101% (inactive).
The result for `Cc1ccc(CNC(=O)c2cc3c(=O)n(Cc4ccco4)ccc3nc2C)cc1` reads 87% (inactive).
In the case of `CCOC(=O)c1cnc2c(Cl)cc(Cl)cc2c1Nc1ccccc1OC`, the survival was 57% (inactive).
The result for `O=C(CSc1nc2c(c(=O)[nH]1)CCCC2)Nc1cccc(O)c1` reads 68% (inactive).
For the compound `Cc1ccc(C)c(-n2cc(-c3ccccc3)nc2SCC(=O)Nc2ccccc2)c1`, the survival is 96% (inactive).
The same measure for `COC(=O)c1sc(-c2ccccc2)cc1NC(=O)Nc1ccc(Cl)cc1`: 11% (active).
Turning to `COc1ccccc1CNC(=O)CCc1c(C)nc2cc(-c3ccc(Cl)cc3)nn2c1C`, the survival was 129% (inactive).
Take `CCCCC(=O)Nc1ccc2nc(SCC(=O)N3CCOCC3)sc2c1`: the survival was 87% (inactive).
The result for `O=c1n(Cc2ccc(Cl)cc2)c2ccccc2c2nc(-c3ccccc3)nn12` reads 95% (inactive).
The result for `Cc1cc(C)cc(NC(=O)CCc2c(C)nc3c4cccnc4nn3c2C)c1` reads 99% (inactive).
The result for `COc1ccccc1C(=O)Nc1nc2nc(C)c(Cc3ccccc3)c(=O)n2[nH]1` reads 111% (inactive).
Take `Cc1ccn2c(Nc3ccc(F)cc3)c(-c3ccccn3)nc2c1`: the survival is 105% (inactive).
On to `Cc1ccc(C)c(CN2C(=O)c3ccccc3S(=O)c3ccc(C(=O)N(C)Cc4ccccc4)cc32)c1` (configuration not stated), for which the survival is 78% (inactive).
The same measure for `Cc1ccc(C)c(CSc2nc(-c3ccccc3F)nc3c2Cc2c(CO)cnc(C)c2O3)c1`: 108% (inactive); for `Cc1csc2nc(COC(=O)COc3ccccc3F)cc(=O)n12`: 64% (inactive).
The same measure for `COc1ccc(-c2nc3n(c2NC(C)(C)C)CCN(C(=O)Cc2ccccc2F)C3)cc1`: 88% (inactive); for `Cc1ccc(C(=O)NC2(C(F)(F)F)C(=O)Nc3c2c(=O)[nH]c(=O)n3CCc2ccccc2)cc1` (configuration not stated): 74% (inactive).
The result for `Cc1cc(N2CCC(C)CC2)nc2ccc(NC(=O)CCC(=O)N3CCN(c4cccc(C(F)(F)F)c4)CC3)cc12` reads 31% (active).
Turning to `CN(C)c1ccc(/C=C/c2nc(-c3ccccc3O)n(-c3ccccc3)n2)cc1`, the survival is 42% (active).
`COc1ccc(-c2noc(CCC(=O)N(C)c3cc(Cl)ccc3OC)n2)cc1`: the survival was 26% (active).
The result for `COc1ccc(-c2noc(CNC(=O)c3ccco3)n2)cc1` reads 87% (inactive); that for `Cc1cn2c(=O)cc(COC(=O)COc3ccc(F)cc3)nc2s1`, 70% (inactive).
On to `CCc1ccc(S(=O)(=O)c2cn(C)c3cc(OC)c(OC)cc3c2=O)cc1`, for which the survival is 121% (inactive).
The same measure for `Cc1ccc(S(=O)(=O)CC(=O)Nc2nc3c(C)cc(C)cc3s2)cc1`: 96% (inactive); for `O=C(O)CCc1ccc(-c2ccc(F)cc2)n1CCC(=O)O`: 103% (inactive).
For the compound `Cn1ccnc1SCC(=O)Nc1cc(Cl)ccc1Cl`, the survival is 68% (inactive).
Turning to `CCN(CC)c1ccc(/C=C2/SC(=O)NC2=O)cc1`, the survival was 34% (active).
Take `Cc1ccc(-c2nc(S(=O)(=O)c3ccc(Cl)cc3)c(N3CCCCC3)o2)cc1`: the survival is 11% (active).
In the case of `COc1ccc(OC)c(NC(=O)CSC2=Nc3ccccc3C3=NC(CC(=O)NCc4ccc(F)cc4)C(=O)N23)c1` (configuration not stated), the survival was 52% (active).
The same measure for `CCN(C(=O)C1CCN(S(=O)(=O)c2c(C)noc2/C=C/c2ccc(C)cc2)CC1)c1cccc(C)c1`: 84% (inactive); for `Clc1ccc(-c2nnn3c2nc(N2CCCCC2)c2ccccc23)cc1`: 25% (active); for `Cc1cc(C)c(S(=O)(=O)NCC(c2ccc(N(C)C)cc2)N2CCOCC2)c(C)c1` (configuration not stated): 69% (inactive).
Regarding `COc1ccc(-c2noc(-c3ccc(N4CCN(c5ccc(OC)cc5)CC4)c([N+](=O)[O-])c3)n2)cc1`, the survival is 47% (inactive).
`COc1ccc2c(c1)c1c(c(=O)n(Cc3ccccc3)c(=O)n1CC(=O)Nc1ccccc1F)n2C`: the survival was 109% (inactive).
As for `CC(NC(=O)Nc1cc(Cl)ccc1Cl)c1c(-n2cccc2)sc2c1CCCC2` (configuration not stated), the survival is 72% (inactive).
Regarding `O=C(Nc1ccc2oc(-c3ccc4ccccc4c3)nc2c1)c1cc(Cl)ccc1Cl`, the survival is 86% (inactive).
The result for `COc1ccc(-c2cc(C(=O)NCc3ccc(F)cc3)no2)cc1` reads 178% (inactive); that for `CCN(CC)CCNC(=O)CCn1c(=O)c2cccn2c2cccnc21`, 87% (inactive).
The same measure for `CC1(C)Cc2ccccc2-c2nc(NN)[nH]c(=O)c21`: 67% (inactive).
The result for `O=C(NCCc1ccccc1)c1ccc2c(c1)N(Cc1ccc(Cl)cc1)C(=O)CS2` reads 144% (inactive); that for `CC(C)c1ccc(NS(=O)(=O)c2cc(Br)cc3c2N(C(=O)C2CC2)CC3)cc1`, 56% (inactive); that for `CC1CCc2c(sc3nc(-c4cc5ccccc5oc4=O)nc(Cl)c23)C1` (configuration not stated), 61% (inactive).
Consider `CCOC(=O)Cn1nnc(-c2ccccc2)n1`, for which the survival is 95% (inactive).
